Screening data (PubChem)
Shown are actives, neighbours in structure and some others; about 4.1% of the full set was active somewhere.
DAX1 inh-1: DAX1 (NR0B1) inhibitors on StAR promoter, primary screen, cell-based, luminescence, SF-1 (NR5A1), full-length DAX-1; HEK293T StAR-luciferase reporter, SF-1/DAX-1 repression relief; inhibition, % at 6.8 µM; actives 1.1% (n = 370,000); AID 652010, 2013;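 active means inhibition above the mean over all tested compounds plus 3 SD, cut at about 3.6% in these data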;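 further: 0% = DAX-1 cells with DMSO and 100% = cells lacking DAX-1 with DMSO; higher inhibition means more luminescence from relief of DAX-1 repression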
hcDAF-12 act: H. contortus DAF-12 nuclear receptor activators, primary screen, cell-based, luminescence, HEK293, lit1-tk-luc reporter; HEK293 hcDAF-12 lit1-tk-luc reporter; 0% DMSO, 100% Δ7-dafachronic acid; activation, % at 6.8 µM; actives 1.4% (n = 370,000); AID 652067, 2013;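 active means activation above the mean of all tested compounds plus 3 SD, cut at about 5.5% in these data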;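 further: 100% = response to 3 µM Δ7-dafachronic acid high control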
ssDAF12 agonist: S. stercoralis DAF-12 nuclear receptor activators, primary screen, cell-based, luminescence, HEK293, GRIP1 co-expression, lit1-tk-luc; Nuclear hormone receptor DAF-12 (Strongyloides stercoralis); HEK293 ssDAF-12/GRIP1 lit1-tk-luc reporter; % of 3 µM dafachronic acid response; activation, % at 6.8 µM; actives 1% (n = 370,000); AID 652126, 2013;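 active means activation above the mean over all tested compounds plus 3 SD, cut at about 0.9% in these data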;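 further: 0% = DMSO-only wells and 100% = 3 µM delta7-dafachronic acid wells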
hgDAF12 agonist: H. glycines DAF-12 receptor agonists, primary screen, cell-based, luminescence, HEK293, GAL4 fusion, UAS-luciferase; Nuclear hormone receptor DAF-12 (Heterodera glycines), GAL4 fusion; HEK293 GAL4-hgDAF12 UAS-luciferase reporter, agonist luminescence; normalized to butyrate control; activation, % at 6.8 µM; actives 1.8% (n = 370,000);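 active means activation above a cutoff set at the mean of all screened compounds plus 3 SD, cut at about 10% in these data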;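 further: 0% = DMSO wells and 100% = sodium butyrate wells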
PolyA inh: polyadenylation inhibitors in yeast reporter cells, primary screen, luminescence, S. cerevisiae. S. cerevisiae SKY197-pL101 polyadenylation reporter, beta-gal luminescence; efflux-impaired pdr1/pdr3 knockout yeast; score 100 = 6 SD above DMSO. activity score, % at 12 µM. actives 0.02% (n = 300,000). AID 1875, 2009;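 active means lowest replicate activity score at least 50, where 100 means six control SD above control mean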;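 further: yeast exposed to compound for 9 h at 30 °C; higher score means more reporter readthrough which indicates perturbed polyadenylation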
DAX1 inh-2: DAX1 (NR0B1) inhibitors, primary screen, cell-based, HEK293, Gal4-DAX1, luciferase luminescence; Nuclear receptor subfamily 0 group B member 1 (Homo sapiens), P51843; HEK293 Gal4-DAX1 luciferase reporter; inhibition, % at 6.75 µM; actives 0.99% (n = 340,000); AID 504766, 2011;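 active means inhibition above the mean over all tested compounds plus 3 SD, cut at about 4.2% in these data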;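 further: 0% = DAX1-transfected cells with DMSO and 100% = empty-vector control cells with DMSO; inhibition shows as a rise in luminescence from relieved DAX1 repression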
Target sequence (P51843 207-470 limits assumed): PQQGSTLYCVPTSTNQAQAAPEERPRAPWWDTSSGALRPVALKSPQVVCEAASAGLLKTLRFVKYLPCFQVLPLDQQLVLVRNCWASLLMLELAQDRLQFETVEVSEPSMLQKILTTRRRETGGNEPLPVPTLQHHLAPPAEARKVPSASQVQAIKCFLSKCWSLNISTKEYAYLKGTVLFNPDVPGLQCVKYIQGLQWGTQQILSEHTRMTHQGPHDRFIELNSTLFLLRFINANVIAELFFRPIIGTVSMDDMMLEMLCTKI
* = called active by the depositor; . = not tested or not shown.

SMILES	DAX1 inh-1	hcDAF-12 act	ssDAF12 agonist	hgDAF12 agonist	PolyA inh	DAX1 inh-2
Cc1cccc(-c2noc(-c3ccno3)n2)c1	0	1	-1	1	6	4.9*
CSc1sc(C(=O)NN)c2c1C1(CCC2)SCCS1	0	1	-1	1	1	5.8*
Cc1ccc2nc3c(cc2c1)c(NC(=O)c1ccco1)nn3CC(C)C	-1	-1	-2	0	-5	12*
COC(=O)c1ccccc1NC(=O)COC(=O)c1cccnc1	0	-1	-1	1	-15	1
O=C(Nc1nnc(/C=C/c2ccccc2)s1)c1ccco1	0	0	1.6*	5	-23	-1
O=C(c1cc2ccccc2oc1=O)N(Cc1ccc(F)cc1)C1CCS(=O)(=O)C1 (stereo not given)	2	3	0	3	-21	4.5*
Cc1ccc(C(=O)NCCSC(C)(C)C)cc1	4.0*	5	0	11*	2	2
C=C(C)Cn1c(SCC(=O)N/N=C/c2c(O)ccc3ccccc23)nc2ccccc2c1=O	0	6.0*	1	0	-25	1
CC(=O)Oc1ccc(C(=O)[C@H]2[C@H]3C(=O)N(c4ccc(C)cc4C)C(=O)[C@H]3[C@@H]3C=CC=NN32)cc1	0	-1	-1	1	-10	4.2*
Clc1cccc2sc(N3CCCC3)nc12	0	1	0	3	-2	0
C(=N/Nc1nccs1)/c1cccnc1	-1	1	-1	3	13	-1
Cc1ccc(S(=O)(=O)N2CCCC2C(=O)N2CCN(c3ccccc3)CC2)cc1C (stereo not given)	0	0	-1	1	.	.
NS(=O)(=O)c1ccc(CCNc2ccc(C(F)(F)F)cn2)cc1	0	0	-1	0	-7	0
Cc1ccc(S(=O)(=O)N2CCC(=O)N(C(COCc3cccc(Cl)c3)Cc3ccccc3)CC2)cc1 (stereo not given)	0	-3	-2	1	-14	-1
Brc1ccccc1/C=N/Nc1ccccn1	0	4	0	9	-7	1
COc1ccc(CNC(=O)C2CCNCC2)cc1	0	-1	-1	1	15	1
CC(C)Cc1cc(C(=O)Nc2ccc(Br)cc2)no1	2	2	0	4	5	2
c1ccc(COCCc2cn(Cc3ccccc3)c3ccccc23)cc1	1	1	0	6	.	.
CCCn1c2ccccc2c2cnn(CC(=O)NCCCOC)c(=O)c21	1	-2	-1	-2	-20	0
COc1ccc(CN2CCN(S(=O)(=O)c3ccccc3)CC2)cc1Br	0	-3	1.4*	-2	-3	0
O=c1c2c(nc3cc(-c4ccc(Cl)cc4)[nH]n13)CCS2	3	4	0	11*	41	3
Cc1ccnc(NC(=O)c2cccs2)c1	1	2	0	8	6	1
COc1ccc(S(=O)(=O)Nc2ccc(S(=O)(=O)Nc3cc(C)nc(C)n3)cc2)cc1OC	0	-1	-1	-1	18	0
O=C(C1CCC(C(=O)N2CCc3ccccc32)CC1)N1CCc2ccccc21 (stereo not given)	0	0	-1	0	-20	1
COC(=O)CCCC(=O)OC	0	2	-1	0	.	4.3*
CN(CC(=O)NCc1ccccc1Cl)S(=O)(=O)c1ccc2c(c1)n(C)c(=O)c(=O)n2C	0	5.6*	-1	1	-16	0
Cc1cccc(Cn2nc(C)c(NC(=O)c3ccc(F)cc3)c2C)c1	-1	0	-1	1	-11	0
CCOCCOC(=O)c1[nH]c2c(c1C)C(=O)CC(c1ccc(N(C)C)cc1)C2 (stereo not given)	0	-2	-3	1	1	0
Cc1cccc(NC(=S)N/N=C/c2cccc(O)c2)c1C	-2	-2	-2	2	-20	-3
